The results in this text go back to PMC7862700, “An all-to-all approach to the identification of sequence-specific readers for epigenetic DNA modifications on cytosine”.

Holding throughout (test): DAPPL (digital affinity profiling via proximity ligation, sequencing); 10 mM Tris-HCl pH 7.5, 50 mM NaCl, 1 mM DTT, 4% glycerol, room temperature, 30 min; GST-TFs on glutathione beads, 16-mer random dsDNA library, 0.1% formaldehyde crosslink after washing; high values mean tight binding
One assay deals with T1, FEV (Homo sapiens, UniProt Q99581 1-238).
T1 sequence: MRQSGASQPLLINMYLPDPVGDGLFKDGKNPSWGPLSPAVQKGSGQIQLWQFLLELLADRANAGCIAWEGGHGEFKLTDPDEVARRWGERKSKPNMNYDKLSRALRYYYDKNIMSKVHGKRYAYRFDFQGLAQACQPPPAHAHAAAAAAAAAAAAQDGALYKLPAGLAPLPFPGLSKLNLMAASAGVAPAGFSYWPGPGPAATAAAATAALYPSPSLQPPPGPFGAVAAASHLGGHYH
The note with it: protein: recombinant; tags: N-terminal GST; dsDNA, one strand shown. In outline:
(§1)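 Human transcription factors were made in yeast as GST fusions, captured on glutathione beads and barcoded with DNA. With a tag-only sample included, the pool was incubated with 200 nmole of a random double-stranded 16-mer DNA library in Tris/NaCl/DTT/glycerol buffer at room temperature for 30 min, then crosslinked with 0.1% formaldehyde after washing, ligated by proximity, amplified and sequenced. For binding signal, each hexamer's read frequency for a factor is divided by its frequency for the tag-only sample.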

Another assay has as its target ETV5 (Homo sapiens, UniProt P41161 1-510). The note with it: protein: recombinant; tags: N-terminal GST; dsDNA, one strand shown. In a few lines:
as §1

In another assay the target is HSF1 (Homo sapiens, UniProt Q00613 1-529). The note with it: protein: recombinant; tags: N-terminal GST; chain copies: 3; dsDNA, one strand shown. In a few lines: as §1
HSF1, sequence (Q00613 whole entry): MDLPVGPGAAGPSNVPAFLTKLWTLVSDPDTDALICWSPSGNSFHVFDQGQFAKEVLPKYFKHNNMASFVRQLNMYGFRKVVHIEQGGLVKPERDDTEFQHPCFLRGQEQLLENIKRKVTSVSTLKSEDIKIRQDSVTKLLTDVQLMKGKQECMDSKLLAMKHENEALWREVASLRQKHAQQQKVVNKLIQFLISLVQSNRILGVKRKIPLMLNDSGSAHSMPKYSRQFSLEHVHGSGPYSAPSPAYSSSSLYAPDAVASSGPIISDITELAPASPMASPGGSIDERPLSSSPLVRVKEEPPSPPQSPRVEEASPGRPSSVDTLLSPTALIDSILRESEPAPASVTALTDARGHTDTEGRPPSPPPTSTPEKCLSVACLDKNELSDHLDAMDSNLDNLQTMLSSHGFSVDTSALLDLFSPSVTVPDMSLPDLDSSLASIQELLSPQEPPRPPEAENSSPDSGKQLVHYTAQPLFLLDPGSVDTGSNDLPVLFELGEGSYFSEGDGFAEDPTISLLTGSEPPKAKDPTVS
The next assay has as its target T2, SPIC (Homo sapiens, UniProt Q8N5J4 1-248).
T2 sequence: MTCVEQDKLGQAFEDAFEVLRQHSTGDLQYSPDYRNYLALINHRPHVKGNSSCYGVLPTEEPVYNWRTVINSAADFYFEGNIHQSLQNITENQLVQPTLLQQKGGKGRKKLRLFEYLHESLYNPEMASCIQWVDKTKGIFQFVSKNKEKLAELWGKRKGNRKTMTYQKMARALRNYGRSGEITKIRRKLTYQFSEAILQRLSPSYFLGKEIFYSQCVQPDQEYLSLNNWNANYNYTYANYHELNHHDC
The note with it: protein: recombinant; tags: N-terminal GST; dsDNA, one strand shown. In outline: as §1

For the next assay, the target named is ELF4 (Homo sapiens, UniProt Q99607 1-663). The note with it: protein: recombinant; tags: N-terminal GST; dsDNA, one strand shown. In outline: as §1
ELF4, sequence (Q99607 whole entry): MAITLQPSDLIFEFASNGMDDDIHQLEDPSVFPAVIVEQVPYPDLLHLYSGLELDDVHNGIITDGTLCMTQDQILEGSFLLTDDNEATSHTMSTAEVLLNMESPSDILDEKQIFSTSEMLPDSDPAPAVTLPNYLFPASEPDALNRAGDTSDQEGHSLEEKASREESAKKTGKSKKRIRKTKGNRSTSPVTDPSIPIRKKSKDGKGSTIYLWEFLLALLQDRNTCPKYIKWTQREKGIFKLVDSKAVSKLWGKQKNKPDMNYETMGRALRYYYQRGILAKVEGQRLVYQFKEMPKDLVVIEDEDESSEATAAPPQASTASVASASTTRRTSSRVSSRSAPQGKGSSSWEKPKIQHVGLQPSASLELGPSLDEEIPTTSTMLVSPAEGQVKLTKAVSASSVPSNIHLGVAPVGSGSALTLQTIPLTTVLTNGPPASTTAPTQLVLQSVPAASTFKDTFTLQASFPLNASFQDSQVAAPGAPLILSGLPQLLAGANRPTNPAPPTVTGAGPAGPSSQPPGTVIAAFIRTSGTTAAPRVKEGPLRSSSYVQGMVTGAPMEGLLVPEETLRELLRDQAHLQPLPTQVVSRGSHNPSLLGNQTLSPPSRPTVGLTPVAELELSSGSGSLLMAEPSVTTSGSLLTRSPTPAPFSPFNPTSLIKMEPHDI
A further assay addresses T3, ELK4 (Homo sapiens, UniProt P28324-2 1-405).
T3 sequence: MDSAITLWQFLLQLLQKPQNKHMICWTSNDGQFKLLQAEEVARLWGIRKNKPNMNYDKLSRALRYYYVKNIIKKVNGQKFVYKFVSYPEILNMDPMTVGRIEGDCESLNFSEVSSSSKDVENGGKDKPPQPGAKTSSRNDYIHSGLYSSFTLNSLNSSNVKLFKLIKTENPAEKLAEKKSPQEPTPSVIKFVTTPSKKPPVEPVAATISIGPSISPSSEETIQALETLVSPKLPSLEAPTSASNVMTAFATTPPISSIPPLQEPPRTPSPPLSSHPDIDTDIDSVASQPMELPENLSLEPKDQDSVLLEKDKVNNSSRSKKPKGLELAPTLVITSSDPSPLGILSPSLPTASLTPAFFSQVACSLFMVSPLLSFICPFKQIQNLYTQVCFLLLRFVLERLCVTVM
The note with it: protein: recombinant; tags: N-terminal GST; dsDNA, one strand shown. In outline: as §1

The next assay deals with T4, ETV2 (Homo sapiens, UniProt O00321 1-342).
T4 sequence: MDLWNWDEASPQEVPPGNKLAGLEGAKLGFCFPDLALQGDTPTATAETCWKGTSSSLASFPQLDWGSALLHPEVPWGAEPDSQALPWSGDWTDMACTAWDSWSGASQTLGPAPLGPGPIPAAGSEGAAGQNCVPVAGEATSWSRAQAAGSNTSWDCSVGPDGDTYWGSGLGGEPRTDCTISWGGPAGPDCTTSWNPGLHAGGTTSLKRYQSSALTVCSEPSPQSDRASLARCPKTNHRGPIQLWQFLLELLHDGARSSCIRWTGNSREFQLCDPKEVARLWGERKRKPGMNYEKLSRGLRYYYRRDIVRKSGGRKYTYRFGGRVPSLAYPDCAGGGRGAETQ
The note with it: protein: recombinant; tags: N-terminal GST; dsDNA, one strand shown. In a few lines: as §1

The target in another assay is T5, ELF3 (Homo sapiens, UniProt P78545 1-371).
T5 sequence: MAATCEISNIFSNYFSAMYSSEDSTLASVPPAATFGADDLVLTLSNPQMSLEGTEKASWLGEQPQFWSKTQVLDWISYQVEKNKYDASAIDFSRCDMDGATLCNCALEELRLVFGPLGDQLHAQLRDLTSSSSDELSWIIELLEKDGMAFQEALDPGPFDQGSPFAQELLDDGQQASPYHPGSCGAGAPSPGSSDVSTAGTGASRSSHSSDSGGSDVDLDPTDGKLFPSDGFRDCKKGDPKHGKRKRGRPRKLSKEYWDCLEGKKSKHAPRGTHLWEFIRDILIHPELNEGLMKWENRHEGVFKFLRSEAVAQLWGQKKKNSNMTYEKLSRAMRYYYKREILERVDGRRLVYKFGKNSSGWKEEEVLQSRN
The note with it: protein: recombinant; tags: N-terminal GST; dsDNA, one strand shown. In a few lines:
as §1

The target in another assay is CRX (Homo sapiens, UniProt O43186 1-299). The note with it: protein: recombinant; tags: N-terminal GST; dsDNA, one strand shown. In a few lines:
as §1

The target in another assay is ETV1 (Homo sapiens, UniProt P50549 1-477). The note with it: protein: recombinant; tags: N-terminal GST; dsDNA, one strand shown. In a few lines:
as §1

Another assay deals with T6, ERF (Homo sapiens, UniProt P50548 1-548).
T6 sequence: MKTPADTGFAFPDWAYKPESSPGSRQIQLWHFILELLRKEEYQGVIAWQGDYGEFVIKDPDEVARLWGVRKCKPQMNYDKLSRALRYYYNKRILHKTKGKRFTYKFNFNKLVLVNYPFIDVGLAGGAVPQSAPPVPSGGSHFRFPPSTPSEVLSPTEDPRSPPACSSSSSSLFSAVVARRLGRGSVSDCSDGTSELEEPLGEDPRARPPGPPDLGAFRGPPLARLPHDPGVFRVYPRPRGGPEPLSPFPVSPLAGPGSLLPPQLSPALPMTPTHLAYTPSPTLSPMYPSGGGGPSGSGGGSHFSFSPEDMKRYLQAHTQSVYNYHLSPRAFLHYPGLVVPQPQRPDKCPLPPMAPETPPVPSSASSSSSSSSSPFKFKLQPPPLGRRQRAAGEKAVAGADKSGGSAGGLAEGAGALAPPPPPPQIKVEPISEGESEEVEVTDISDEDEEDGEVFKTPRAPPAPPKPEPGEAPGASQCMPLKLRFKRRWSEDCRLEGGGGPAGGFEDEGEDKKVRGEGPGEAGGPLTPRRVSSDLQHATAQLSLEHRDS
The note with it: protein: recombinant; tags: N-terminal GST; dsDNA, one strand shown. In outline: as §1

A further assay deals with T7, ETV3L (Homo sapiens, UniProt Q6ZN32 1-361).
T7 sequence: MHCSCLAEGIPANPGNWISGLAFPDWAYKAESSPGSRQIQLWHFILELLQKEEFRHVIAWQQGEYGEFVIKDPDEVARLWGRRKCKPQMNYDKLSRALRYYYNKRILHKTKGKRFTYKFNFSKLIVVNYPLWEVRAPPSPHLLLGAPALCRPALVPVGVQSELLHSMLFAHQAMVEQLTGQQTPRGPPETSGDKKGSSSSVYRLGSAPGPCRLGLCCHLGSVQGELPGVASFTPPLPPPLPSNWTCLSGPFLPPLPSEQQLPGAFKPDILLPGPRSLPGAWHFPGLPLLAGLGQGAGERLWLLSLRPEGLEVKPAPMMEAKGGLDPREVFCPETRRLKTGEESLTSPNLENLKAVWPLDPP
The note with it: protein: recombinant; tags: N-terminal GST; dsDNA, one strand shown. In a few lines:
as §1

A further assay addresses T8, ETS2 (Homo sapiens, UniProt P15036 1-469).
T8 sequence: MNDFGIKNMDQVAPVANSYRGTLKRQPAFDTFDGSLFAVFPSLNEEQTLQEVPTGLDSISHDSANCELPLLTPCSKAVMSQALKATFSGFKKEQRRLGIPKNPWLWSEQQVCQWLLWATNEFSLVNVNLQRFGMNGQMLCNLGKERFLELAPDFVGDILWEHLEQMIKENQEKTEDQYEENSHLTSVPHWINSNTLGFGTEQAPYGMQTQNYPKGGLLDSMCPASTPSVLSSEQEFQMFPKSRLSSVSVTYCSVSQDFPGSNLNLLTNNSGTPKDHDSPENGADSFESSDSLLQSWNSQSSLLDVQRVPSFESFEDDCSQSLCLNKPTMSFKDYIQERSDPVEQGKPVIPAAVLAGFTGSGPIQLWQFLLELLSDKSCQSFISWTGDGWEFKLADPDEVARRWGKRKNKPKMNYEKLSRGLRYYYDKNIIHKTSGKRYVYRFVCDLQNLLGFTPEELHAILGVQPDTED
The note with it: protein: recombinant; tags: N-terminal GST; dsDNA, one strand shown. In a few lines:
as §1

In a further assay the target is T9, SPDEF (Homo sapiens, UniProt O95238 1-335).
T9 sequence: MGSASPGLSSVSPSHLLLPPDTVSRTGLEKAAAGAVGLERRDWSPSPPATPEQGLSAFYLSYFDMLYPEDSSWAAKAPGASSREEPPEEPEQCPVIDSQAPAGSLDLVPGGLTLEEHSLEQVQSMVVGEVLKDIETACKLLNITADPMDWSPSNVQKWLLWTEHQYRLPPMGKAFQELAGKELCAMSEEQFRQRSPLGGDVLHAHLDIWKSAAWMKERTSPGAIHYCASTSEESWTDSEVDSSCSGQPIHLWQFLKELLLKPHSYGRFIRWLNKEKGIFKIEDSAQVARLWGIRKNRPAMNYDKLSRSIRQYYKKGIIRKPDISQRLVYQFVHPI
The note with it: protein: recombinant; tags: N-terminal GST; dsDNA, one strand shown. In outline: as §1

For the next assay, the target named is T10, ETV7 (Homo sapiens, UniProt Q9Y603 1-341).
T10 sequence: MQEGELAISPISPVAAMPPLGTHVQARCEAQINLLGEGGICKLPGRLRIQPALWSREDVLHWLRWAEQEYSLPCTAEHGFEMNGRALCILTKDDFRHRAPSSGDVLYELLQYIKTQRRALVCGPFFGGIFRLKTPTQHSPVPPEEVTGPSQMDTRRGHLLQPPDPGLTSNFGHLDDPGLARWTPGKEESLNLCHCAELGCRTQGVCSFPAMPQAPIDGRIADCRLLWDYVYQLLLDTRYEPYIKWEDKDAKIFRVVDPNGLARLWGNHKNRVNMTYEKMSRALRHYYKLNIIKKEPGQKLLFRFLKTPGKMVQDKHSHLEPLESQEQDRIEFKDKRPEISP
The note with it: protein: recombinant; tags: N-terminal GST; dsDNA, one strand shown. In a few lines:
as §1

Another assay concerns the target T11, ELF5 (Homo sapiens, UniProt Q9UKW6-2 1-255).
T11 sequence: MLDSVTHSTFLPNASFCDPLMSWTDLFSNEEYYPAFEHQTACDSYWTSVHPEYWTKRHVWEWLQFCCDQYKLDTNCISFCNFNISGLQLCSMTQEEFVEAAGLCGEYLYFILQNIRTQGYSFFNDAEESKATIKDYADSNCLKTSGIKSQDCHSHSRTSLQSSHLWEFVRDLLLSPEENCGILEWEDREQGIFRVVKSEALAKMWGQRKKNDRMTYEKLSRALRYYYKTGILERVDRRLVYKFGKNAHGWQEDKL
The note with it: protein: recombinant; tags: N-terminal GST; dsDNA, one strand shown. In outline:
as §1

The next assay has as its target T12, ETV3 (Homo sapiens, UniProt P41162-2 1-143).
T12 sequence: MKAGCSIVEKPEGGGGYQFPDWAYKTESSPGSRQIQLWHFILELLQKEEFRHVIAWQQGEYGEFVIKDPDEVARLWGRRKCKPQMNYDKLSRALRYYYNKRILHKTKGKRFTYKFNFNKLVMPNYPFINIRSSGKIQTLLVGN
The note with it: protein: recombinant; tags: N-terminal GST; dsDNA, one strand shown. In a few lines:
as §1

The target in another assay is ETV6 (Homo sapiens, UniProt P41212 1-452). The note with it: protein: recombinant; tags: N-terminal GST; dsDNA, one strand shown. In a few lines:
as §1

CRX, sequence (O43186 whole entry): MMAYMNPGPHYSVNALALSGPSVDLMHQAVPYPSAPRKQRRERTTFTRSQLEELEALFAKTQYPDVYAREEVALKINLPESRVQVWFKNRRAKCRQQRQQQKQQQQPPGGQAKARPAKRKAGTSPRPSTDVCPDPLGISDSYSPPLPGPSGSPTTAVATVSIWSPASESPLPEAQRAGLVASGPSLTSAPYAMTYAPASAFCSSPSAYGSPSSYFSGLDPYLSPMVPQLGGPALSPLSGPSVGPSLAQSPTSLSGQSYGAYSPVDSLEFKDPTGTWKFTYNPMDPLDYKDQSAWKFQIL
ETV5, sequence (P41161 whole entry): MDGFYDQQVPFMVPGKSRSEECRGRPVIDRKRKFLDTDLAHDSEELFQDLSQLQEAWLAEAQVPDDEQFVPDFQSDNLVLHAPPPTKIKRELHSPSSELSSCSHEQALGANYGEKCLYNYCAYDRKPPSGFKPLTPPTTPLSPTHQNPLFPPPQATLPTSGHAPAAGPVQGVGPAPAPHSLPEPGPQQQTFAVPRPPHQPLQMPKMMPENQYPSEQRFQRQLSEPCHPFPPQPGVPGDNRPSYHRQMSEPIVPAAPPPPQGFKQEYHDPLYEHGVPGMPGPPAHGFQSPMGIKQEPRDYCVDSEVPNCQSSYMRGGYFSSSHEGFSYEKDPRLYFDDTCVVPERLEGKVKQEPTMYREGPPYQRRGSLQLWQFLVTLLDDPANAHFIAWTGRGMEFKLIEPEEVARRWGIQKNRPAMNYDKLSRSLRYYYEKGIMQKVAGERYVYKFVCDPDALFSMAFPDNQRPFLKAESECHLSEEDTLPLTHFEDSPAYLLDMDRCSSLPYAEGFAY
ETV6, sequence (P41212 whole entry): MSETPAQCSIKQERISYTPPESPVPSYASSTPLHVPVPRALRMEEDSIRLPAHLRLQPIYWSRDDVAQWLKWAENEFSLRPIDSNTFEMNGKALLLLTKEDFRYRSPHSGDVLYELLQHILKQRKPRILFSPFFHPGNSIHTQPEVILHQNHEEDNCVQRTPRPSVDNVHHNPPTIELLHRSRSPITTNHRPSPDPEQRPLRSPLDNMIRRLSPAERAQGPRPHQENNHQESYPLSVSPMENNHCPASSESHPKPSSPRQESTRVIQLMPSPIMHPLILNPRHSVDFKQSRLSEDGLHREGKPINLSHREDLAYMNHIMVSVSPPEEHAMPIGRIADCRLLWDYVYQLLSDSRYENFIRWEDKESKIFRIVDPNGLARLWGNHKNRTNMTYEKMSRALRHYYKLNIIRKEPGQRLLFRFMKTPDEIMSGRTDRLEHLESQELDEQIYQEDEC
ETV1, sequence (P50549 whole entry): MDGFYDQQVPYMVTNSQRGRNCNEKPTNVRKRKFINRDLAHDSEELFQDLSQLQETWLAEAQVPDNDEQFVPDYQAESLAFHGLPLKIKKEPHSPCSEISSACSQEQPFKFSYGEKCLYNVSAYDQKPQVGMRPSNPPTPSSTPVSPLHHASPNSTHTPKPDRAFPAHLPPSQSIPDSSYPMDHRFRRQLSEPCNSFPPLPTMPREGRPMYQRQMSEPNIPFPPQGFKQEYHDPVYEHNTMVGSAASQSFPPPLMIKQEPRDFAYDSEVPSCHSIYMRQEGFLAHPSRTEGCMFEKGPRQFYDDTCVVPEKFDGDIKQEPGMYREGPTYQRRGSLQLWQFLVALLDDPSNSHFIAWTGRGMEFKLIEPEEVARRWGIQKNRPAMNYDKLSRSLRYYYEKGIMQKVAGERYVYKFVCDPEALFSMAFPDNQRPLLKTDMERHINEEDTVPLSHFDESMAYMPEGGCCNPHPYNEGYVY

Take CTTATA: the binding signal with FEV is 1.31 fold enrichment (6-mer frequency, TF over GST control); with ETV5 it was 1.29 fold enrichment (6-mer frequency, TF over GST control); in the assay with HSF1 it was 1.65 fold enrichment (6-mer frequency, TF over GST control); in the assay with SPIC, 1.34 fold enrichment (6-mer frequency, TF over GST control); with ELF4, 1.32 fold enrichment (6-mer frequency, TF over GST control); with ELK4, 1.38 fold enrichment (6-mer frequency, TF over GST control). For the same sequence, the binding signal with ETV2 was 1.15 fold enrichment (6-mer frequency, TF over GST control); with ELF3, 1.37 fold enrichment (6-mer frequency, TF over GST control); with CRX it was 2.27 fold enrichment (6-mer frequency, TF over GST control); in the assay with ETV1, 1.49 fold enrichment (6-mer frequency, TF over GST control); with ERF, 1.29 fold enrichment (6-mer frequency, TF over GST control); in the assay with ETV3L it was 1.35 fold enrichment (6-mer frequency, TF over GST control). The binding signal with ETS2 is 1.41 fold enrichment (6-mer frequency, TF over GST control); in the assay with SPDEF, 1.51 fold enrichment (6-mer frequency, TF over GST control); in the assay with ETV7 it was 1.39 fold enrichment (6-mer frequency, TF over GST control); with ELF5, 1.48 fold enrichment (6-mer frequency, TF over GST control); with ETV3, 1.28 fold enrichment (6-mer frequency, TF over GST control); in the assay with ETV6, 1.33 fold enrichment (6-mer frequency, TF over GST control).
